In PubChem BioAssay (NCI) one finds growth data, which are given here for 40 compounds.

Compounds without any hit were thinned out: in the full panel of roughly 83,000, 20% have a hit.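 Treatment: one concentration, 48 hours, 96-well format. Scoring: percent growth, with anything below 10 considered active.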 A number with no mark means an inactive call. Calls of active or inactive are those of the source.

The assay concerns NCI-H322M lung. The assay can be described thus: NCI-60 one-dose screen, 48 h (100 = growth as untreated, 0 = no growth, -100 = all killed). Particulars: 10 µM unless noted. The method, then: Growth inhibition of the NCI-H322M human Non-Small Cell Lung tumor cell line is measured as a screen for anti-cancer activity. Cells are grown in 96 well plates and exposed to the test compound for 48 hours. Compounds are tested at a single concentration, which is 10^-5 M for most compounds. The reported endpoint is percent growth (GI% or GIPRCNT), where numbers from 0 - 100% represent growth inhibition, and numbers from -100% - 0 represent cell death. For example, a value of 40 represents 60% growth inhibition. A value of 0 means no net growth occurred over the course of the experiment. A value of -40 indicates 40% of cells at the beginning of the experiment died by the end of the experiment. A value of -100 means all cells are dead at the end of the experiment.
NCI-60 Human Tumor Cell Lines Screen was performed using the standard one-dose NCI protocol, which is described in more detail at https://dtp.cancer.gov/discovery_development/nci-60/default.htm.
Compounds with GIPRCNT values below 10 were considered active. Activity score was based on GIPRCNT using the following formula: […]
Score is 0 for GIPRCNT values of 100 or above, 50 for GIPRCNT values of 0, and 100 for GIPRCNT values of -100.
Turning to `COc1cccc2nc(Nc3cccc(NC(=O)c4ccc(N5CCN(C)CC5)c(C(F)(F)F)c4)c3)ccc12`, the growth was 42.6%.
With `COc1ccc(/C=C2\N=C(c3cccnc3)N(c3ccccc3)NC2=O)cc1` the figure was 94.3%.
For `O=C(NC1CC1)c1ccc(-c2nc3ccc4[nH]ncc4c3c3c2CCCC3)cc1`, the growth is 41.7%.
Under `COc1ccc(/C(=C\c2cc(OC)c(OC)c(OC)c2)C(=O)N2CCNCC2)cc1` stands 99.2%; under `CC(C)CC(NC(=O)OCC1c2ccccc2-c2ccccc21)C(=O)O` (stereo not given), 101%; under `Fc1cnccc1-c1nc2ccc3[nH]ncc3c2c2c1CCCC2`, 29.5%.
Turning to `Cc1cc(N=Nc2ccc(-c3ccc(N=Nc4ccc(O)c(C(=O)O)c4)cc3)cc2)c(N)c(N=Nc2ccc(C(=O)O)cc2)c1N`, the growth was 99.9%.
Consider `CCCCn1c(C)nc2cc(Nc3nc(Cl)nc4nc[nH]c34)ccc21`, for which the growth was 76.8%.
With `Nc1cc2nc3ccccc3oc-2cc1=O`, the growth is 108%.
With `O=C(Nc1ccc(Oc2ccc(NC(=O)Nc3ccccc3Cl)cc2)cc1)Nc1ccccc1Cl` the figure was 75.7%; with `COc1cc(C2CC(c3ccc(Cl)cc3)=NN2C=O)ccc1OS(=O)(=O)c1ccc(C)cc1` (stereo not given), 97%; with `COc1ccc(-c2nc(-c3ccccc3OCc3ccccc3OC)nc(C)c2C(C)=O)cc1`, 94.7%.
With `FC(F)(F)c1ccc(/C=N/Nc2nnc3n2N=C(c2ccc(Cl)cc2)CS3)cc1` the figure was 60.9%; with `FC1(F)CCN(Cc2c[nH]c3cc(Cl)ccc23)C[C@H]1CCc1ccccc1`, 84.3%.
With `Cc1[nH]n(C(=O)c2ccncc2)c(=O)c1N=Nc1ccc(O)c(C(=O)O)c1` the figure was 91.3%; with `COc1cc2c(cc1I)-c1c(cc(OC)c(OC)c1OC)CC[C@@H]2NC(C)=O`, 61.6%.
As to `CCCCn1cnc(-c2cc(-c3ccccc3)cc(C(F)(F)F)c2)n1`, the growth is 99.8%.
Under `CCCCN(CCCC)CCC(O)c1cc2ccc(C(F)(F)F)cc2c2cc(C(F)(F)F)ccc12` (stereo not given) stands 61.3%; under `Nc1nc2c(c3ncccc13)C(c1ccccc1)Cc1ncccc1-2` (stereo not given), 102%; under `COc1cccc(NC(=O)c2c(-c3ccccc3)c(-c3ccccc3)n[nH]c2=O)c1`, 111%.
With `COc1cccc2nc(Nc3cccc(NC(=O)c4cc(N5CCOCC5)cc(C(F)(F)F)c4)c3)ccc12` the figure was 68.6%; with `CC1=C(C(=O)Nc2ccc(F)cc2)C(c2ccc(C)cc2)C2=C(CC(C)(C)CC2=O)N1` (stereo not given), 103%; with `N#Cc1nc(-c2cccc(Br)c2)cc(-c2ccc(Nc3nc(N4CCCCC4)nc(N4CCCCC4)n3)cc2)c1N`, 63.1%.
With `N#Cc1ccc(NC(=O)Nc2nc3ccc(OC(F)(F)F)cc3s2)cc1` the figure was 4% (active); with `C#CC[C@@H]1C[C@]2(C)[C@H]3CC[C@@H]4[C@H]5C(C(=C)C)CC[C@]5(C(=O)NCCCCN)CC[C@@]4(C)[C@]3(C)CC[C@H]2C(C)(C)[C@H]1OC(C)=O` (stereo not given in full), 60.4%.
With `NC(N)=N/N=C/c1ccccc1`, the growth is 91.2%.
With `C=CCN(CCOC(=O)c1ccc([N+](=O)[O-])cc1)CCOC(=O)c1ccc([N+](=O)[O-])cc1` the figure was 91.1%.
Under `CC(C)c1[nH]ncc1-c1nc2ccc3[nH]ncc3c2c2c1CCCC2` stands 39.7%; under `Cc1ccc(N=CNN=C(N)N)cc1`, 111%.
Under `C/C(CC(=O)NNc1ccc([N+](=O)[O-])cc1)=N\Nc1ccc([N+](=O)[O-])cc1` stands 71.7%; under `CCCCn1c(-c2ccc(F)cc2)nc2cc(OC)c(OC)cc2c1=O`, 78%.
For `CN(C)CCOc1nc2c3ccncc3cc(-c3cccc(Cl)c3)c2c2cnccc12`, the growth is 44.1%.
With `COc1cccc(Cn2c(-c3nonc3NC(C)=O)nc3ccccc32)c1` the figure was 33.7%.
Under `[Ag].[Ag].[NH-]S(=O)(=O)c1ccc(N=Nc2cc(N=Nc3ccc(S([NH-])(=O)=O)cc3)c3c(NC(=O)C(Cl)Cl)cccc3c2OC(=O)C(Cl)Cl)cc1.[c-]1nccs1.[c-]1nccs1` stands 97.2%; under `CCCCN(CCCC)CCC(=O)c1ccc(OC)c2ccccc12`, 104%.
Under `C/C(=N\OC(=O)Nc1cccc(Cl)c1)c1ccccc1` stands 97.6%.
On to `COc1cccc(NC(=O)[C@H](C(C)C)n2c(=O)[nH]c3ccccc3c2=O)c1`, for which the growth is 117%.
In the case of `Brc1ccccc1Cn1c(-c2cncs2)nc2ccccc21`, the growth was 86.6%.
For `CC(C)c1ccc(Cn2ccc3c4c(N)nc(NC5CC5)nc4ccc32)cc1`, the growth is -93.2% (active).
Turning to `COc1cc2c(cc1OC)C(=O)OC2`, the growth was 116%.
